What was measured:
Assay in all cases: PBM binding z-score (relative to random genomic background probes); higher = stronger binding; sequences stand for … in GC…GCGATTGACAGCGTAGAATGAAGG
[1] = tested on: FXR:RXRa (NR concentration 270 nM, RXRa partner concentration 90 nM)
In short: (§1)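 Regression normalization was applied to scanned fluorescence from custom Agilent 4×180K protein-binding microarrays. Before scanning, arrays were incubated 1 h with ligand-free nuclear receptor dimers, and binding was detected with antibodies against each partner (one per run). Binding z-scores use the random background probes as reference.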

[2] = tested on: LXRa:RXRa (NR concentration 270 nM, RXRa partner concentration 90 nM)
In short: as §1

[3] = tested on: LXRa homodimer (NR concentration 270 nM)
In short: as §1

[4] = tested on: LXRb:RXRa (NR concentration 270 nM, RXRa partner concentration 90 nM)
In short: as §1

[5] = tested on: LXRb homodimer (NR concentration 270 nM)
In short: as §1

[6] = tested on: PPARa:RXRa (NR concentration 270 nM, RXRa partner concentration 90 nM)
In short: as §1

[7] = tested on: PPARg:RXRa (NR concentration 180 nM, RXRa partner concentration 90 nM)
In short: as §1

[8] = tested on: PPARg:RXRa 270nM:90nM, anti-RXR (NR concentration 270 nM, RXRa partner concentration 90 nM)
In short: as §1

[9] = tested on: PPARg:RXRa 30nM:10nM, anti-RXR (NR concentration 30 nM, RXRa partner concentration 10 nM)
In short: as §1

[10] = tested on: PPARg:RXRa 90nM:30nM, anti-RXR (NR concentration 90 nM, RXRa partner concentration 30 nM)
In short: as §1

[11] = tested on: PPARg:RXRa DBDmut IVT, anti-RXR (DBD mutation: RXRa K156A/R161A, NR concentration 270 nM, RXRa partner concentration 90 nM)
In short: as §1

[12] = tested on: PPARg:RXRa IVT, anti-PPARg (NR concentration 270 nM, RXRa partner concentration 90 nM)
In short: as §1

[13] = tested on: PPARg DBDmut:RXRa IVT, anti-PPARg (DBD mutation: PPARg1 K132A/R137A, NR concentration 270 nM, RXRa partner concentration 90 nM)
In short: as §1

[14] = tested on: PPARg DBDmut IVT, anti-PPARg (DBD mutation: PPARg1 K132A/R137A, NR concentration 270 nM)
In short: as §1

[15] = tested on: PPARg homodimer (NR concentration 180 nM)
In short: as §1

[16] = tested on: PXR:RXRa (NR concentration 270 nM, RXRa partner concentration 90 nM)
In short: as §1

[17] = tested on: PXR homodimer (NR concentration 270 nM)
In short: as §1

[18] = tested on: RARa:RXR (NR concentration 270 nM, RXRa partner concentration 90 nM)
In short: as §1

[19] = tested on: RARa homodimer (NR concentration 270 nM)
In short: as §1

[20] = tested on: RARb:RXRa (NR concentration 270 nM, RXRa partner concentration 90 nM)
In short: as §1

Row | Sequence | PBM binding z-score [1] | PBM binding z-score [2] | PBM binding z-score [3] | PBM binding z-score [4] | PBM binding z-score [5] | PBM binding z-score [6] | PBM binding z-score [7] | PBM binding z-score [8] | PBM binding z-score [9] | PBM binding z-score [10] | PBM binding z-score [11] | PBM binding z-score [12] | PBM binding z-score [13] | PBM binding z-score [14] | PBM binding z-score [15] | PBM binding z-score [16] | PBM binding z-score [17] | PBM binding z-score [18] | PBM binding z-score [19] | PBM binding z-score [20]
1 | CCTCGGAGGACAGAAGGTCAGAGGTGTCCGCTTT | 1.1 | 1.45 | 0.406 | 0.796 | -0.636 | 2.06 | 0.463 | 1.58 | -0.408 | 0.771 | -0.101 | 0.357 | -1.36 | -1.55 | 0.853 | 1.4 | 0.183 | 2.11 | 0.0276 | 3.32
2 | GGAACGAGGGCATTCGGGTTGATAGCATGGCGAT | 1.28 | 1.22 | -0.291 | 0.287 | -0.152 | 1.74 | 0.887 | 0.703 | -0.367 | 0.323 | 2.77 | 2.27 | 0.359 | -0.376 | 0.523 | 3.69 | 2.77 | 0.733 | -0.569 | 1.86
3 | CTCGAAAGGTCGTGCTCAGGTGAGTATCCCAAAC | 4.79 | 3.79 | 0.264 | 3.34 | 0.35 | 4.61 | 2.17 | 3.89 | 0.803 | 2.2 | 0.866 | 1.8 | 0.243 | -0.461 | 1.25 | 3.1 | 0.327 | 3.67 | -0.0794 | 3.83
